Compound activity: PubChem BioAssay, National Center for Advancing Translational Sciences (NCATS)
A selection: hits, their analogues and other compounds. The true share with any hit is near 8.1%.
MCF10A rereplic: DNA re-replication induction in MCF 10a cells; Potency, µM (highest dose often 46.1 µM), without a hit: at the highest dose activity, positive = re-replication, most hits filed as activators; AID 624296; MCF 10A DNA re-replication, Hoechst nuclear intensity, 48 h; 2.9% of 350,000 active; note: % of control where 0% means no effect; nearly all actives have a fitted effect of over 50% in size
SW480 rereplic: induces DNA re-replication in SW480 colon adenocarcinoma cells | SW480 DNA re-replication, Hoechst DNA content imaging, 48 h | Potency, µM (highest dose often 46.1 µM), without a hit: at the top dose re-replication activation, actives largely listed as activators | 1.8% of 340,000 active | AID 624297; note: % of control where 0% means no effect; nearly all actives have a fitted effect of over 55% in size
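Hoechst fluorescence of nuclei (405 nm excitation, 500-530 nm emission) measured by plate-scanning imager after 48 hr compound exposure at 37 C; re-replication scored as increased number of nuclei with elevated intensity.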
ELG1 DNA repair: ELG1-dependent DNA repair inhibition; HEK293T ELG1-luciferase reporter, luminescence, 16 h; DNA damage induced by 5-fluorouridine; Potency, µM (highest dose often 46.1 µM), for inactives: at the highest dose activity change, negative = inhibition, most hits filed as inhibitors; 2.3% of 330,000 active; AID 504467; note: % is set by controls: 0 for no effect and ±100 for the full control effect; nearly all actives have a fitted effect of over 55% in size
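Overnight (16 hr) co-exposure of 2,000 cells/well to 5-fluorouridine and compound at 37 °C preceded detection. Luciferase was quantified via ONE-Glo luminescence; loss of signal denotes inhibition.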
KB-3-1 cytotox: kills parental KB-3-1 adenocarcinoma cells; KB-3-1 viability, CellTiter-Glo ATP luminescence, 72 h; Potency, µM (highest dose often 46.1 µM), usual class: cytotoxic; 1.4% of 400,000 active; note: % is set by controls: 0 for no effect and ±100 for the full control effect; nearly all actives have a fitted effect of over 60% in size
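72 h, 37 °C compound treatment of KB-3-1 parental cells; CellTiter-Glo added, 10 min, luminescence read. Data corrected against DMSO-only plates and normalized before curve fitting.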
KB-V1 cytotox: KB-V1 MDR subline cytotoxicity | KB-V1 MDR cells viability, CellTiter-Glo, 72 h | Potency, µM (highest dose often 46.1 µM), usual class: cytotoxic | 3.4% of 400,000 active; note: % is set by controls: 0 for no effect and ±100 for the full control effect; nearly all actives have a fitted effect of over 60% in size
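In this primary screen, KB-V1 cells overexpressing P-gp are incubated with library compounds (lowest to highest concentration) for 72 h at 37 degrees C before a luminescent ATP viability read.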
An asterisk follows results filed as active; i = inactive; ? = inconclusive; / = no result shown. Calls come from the whole dose curve; as a rule, active = well fitted curve in the direction sought with a large enough effect; inconclusive = small, poorly fitted or top-dose-only effect, or another doubt; inactive = no such curve, though single readings can be large; an effect the other way counts as inactive or inconclusive. Potency is the fitted concentration of half-maximal effect.

SMILES	MCF10A rereplic	SW480 rereplic	ELG1 DNA repair	KB-3-1 cytotox	KB-V1 cytotox
O=C(C1CCN(S(=O)(=O)c2cccc3nonc23)CC1)N1CCN(c2cccc(Cl)c2)CC1	/	/	/	i	i
O=C(Nc1cccnc1Cl)c1ccc(S(=O)(=O)N2CCCCCC2)cc1	-4.8%	-1.1%	?	i	9.2µM*
Cc1ccc(C2c3c(-c4ccccc4O)n[nH]c3C(=O)N2Cc2ccncc2)cc1 (stereo not drawn)	7.31µM*	18.4µM*	-17.3%	8.2µM*	?
CC1CN(c2nc3c(c(=O)n(Cc4ccc(Cl)cc4)c(=O)n3C)n2C)CC(C)O1 (stereo not drawn)	20.5%	-4.9%	?	?	23.1µM*
COc1ccc(Br)cc1C(C[N+](=O)[O-])c1c(N)n(C)c(=O)n(C)c1=O (stereo not drawn)	?	3.1%	13.9%	?	?
COc1cc(/C=C/c2nc3ccccc3nc2/C=C/c2cc(OC)c(OC)c(OC)c2)cc(OC)c1OC	/	/	/	?	i
COC(=O)c1cc(C(=O)N2CCN(c3cccc(Cl)c3)CC2)cc([N+](=O)[O-])c1	?	0.731µM*	?	1.03µM*	?
CSCCC(NS(=O)(=O)c1ccc(Cl)cc1)C(=O)N1CCN(c2ccccc2)CC1 (stereo not drawn)	-1.9%	3.0%	/	i	14.6µM*
COc1cc(OC)c(C=NNC(=S)NC23CC4CC(CC(C4)C2)C3)c(OC)c1	?	?	/	i	5.17µM*
CCOc1ccc(CCNC(=O)C2CCN(Cc3nc(-c4ccccc4C)oc3C)CC2)cc1OCC	/	/	/	i	i
O=c1c(-c2ccc(F)cc2)coc2cc(O)ccc12	-1.4%	1.9%	?	i	i
CC(=O)c1c(C)[nH]c(C(=O)OCC(=O)Nc2ccc3[nH]c(=O)[nH]c3c2)c1C	0.8%	-13.7%	11.6%	i	i
CC1=Nc2cc([N+](=O)[O-])ccc2NC(C)(C)C1	-3.6%	0.5%	?	i	i
CC(C)CC1NC(=S)N(C2CCCCC2)C1=O (stereo not drawn)	16.4µM*	?	-25.8%	i	i
COc1ccc(S(=O)(=O)N2CCCCCC2)cc1C(=O)OCC(=O)NC(N)=O	3.8%	-7.5%	-2.3%	i	i
COc1cccc(/C=N/NC(=O)NC23CC4CC(CC(C4)C2)C3)c1O	28.5%	7.3%	/	?	?
Cc1ccc([N+](=O)[O-])c2cccnc12	0.5%	-13.9%	14.2%	i	i
O=S(=O)(Nc1cccc2cccnc12)c1ccccc1	20.6µM*	23.1µM*	-20.5%	?	?
O=[N+]([O-])c1ccc(N/N=C/c2ccc(OCc3cccc4ccccc34)cc2)nc1	?	20.6µM*	?	?	i
Cc1ccc2c(c1)c1c(n2CC(O)CN2CCCCC2C)CCCC1 (stereo not drawn)	?	18.4µM*	-13.4%	?	i
COC(C[C@H]1O[C@H]1[C@@H](O)COCc1ccccc1)OC	5.7%	0.3%	15.3%	i	i
COc1cccc(/C=N/NC(=O)CCn2cnc3ccccc32)c1	?	3.66µM*	19.4%	i	i
CC(=O)Nc1ccc(S(=O)(=O)NC2CC(=O)N(c3ccc(C)c(C)c3)C2)cc1 (stereo not drawn)	-1.1%	1.2%	7.1%	i	i
COCCNC(=O)CSc1nc2ccc(N3CCOCC3)cc2c(=O)n1Cc1ccc(OC)cc1	?	?	16.0%	i	i
CCOC(=O)c1ccc(Nc2nc(C(=O)OCC)nc3ccccc23)cc1	?	-0.6%	?	i	i
SMILES	MCF10A rereplic	SW480 rereplic	ELG1 DNA repair	KB-3-1 cytotox	KB-V1 cytotox
COc1ccc(C2Nc3ccccc3C(=O)N2NC(C)=O)c(OC)c1 (stereo not drawn)	-2.7%	26.6%	1.3%	i	i
CCOc1cc(/C=C2\C(=O)ON=C2c2ccccc2)cc(Br)c1O	9.2µM*	?	?	?	?
CN1/C(=C\C(=O)c2ccco2)C(C)(C)c2ccccc21	?	23.1µM*	?	20.6µM*	?
O=C(NCCN1CCNC1=O)c1ccc2sc([C@H]3C[C@H](O)[C@@H](CO)O3)nc2c1	/	/	/	i	i
CCc1ccc(NC(=O)CSC2=C(C#N)C(c3ccco3)C3=C(CCCC3=O)N2)cc1 (stereo not drawn)	18.4µM*	?	?	?	?
CCOC(CC(=O)NNC(=O)c1c(-c2ccccc2Cl)noc1C)OCC	-1.6%	-3.8%	0.0%	i	i
CCOC(=O)c1c(NC(=O)c2cc(Cl)ccc2Cl)sc2c1CCCC2	/	/	/	i	i
CCCC(=O)Nc1cc2c3c(c1)CCN3C(=O)CC2	16.2%	-20.1%	?	i	?
Cn1c(NCc2ccco2)nc2c1c(=O)n(Cc1ccc(Cl)cc1Cl)c(=O)n2C	?	16.4µM*	?	i	i
COc1ccc(Nc2nc(NC(C)(C)C)nc(N3CCCC3)n2)c(OC)c1	?	?	-29.0%	i	18.4µM*
O=C(Cc1ccc(O)cc1)N/N=C/c1cccnc1	1.6%	5.3%	-6.8%	i	i
Cn1c2ccccc2c(=O)c2c(=O)n(Cc3ccco3)c(-c3ccc(F)cc3)nc21	-14.7%	?	-15.1%	i	i
CCCN(CC(=O)Nc1cc(Cl)ccc1Cl)C(=O)c1ccc(N2CCCC2=O)cc1	2.3%	-4.0%	-24.8%	?	7.31µM*
CC1CCCC/C1=N/Nc1ccc([N+](=O)[O-])cc1[N+](=O)[O-] (stereo not drawn)	16.6%	-0.8%	0.2%	i	i
Cc1c(C(=O)N2CCCCC2)c(S(=O)(=O)NCc2ccc(N(C)C)cc2)c(C)n1C	2.5%	-7.6%	10.1%	i	i
COc1ccc(-c2nc(CS(=O)(=O)CC(=O)NCCc3cc(OC)ccc3OC)c(C)o2)cc1	7.7%	2.2%	?	i	8.2µM*
COc1cccc2sc3cc(C#CC4(O)CCCCC4)ccc3c(=O)c12	?	-3.2%	?	i	i
Cc1nc2c(C)cccn2c1C(=O)c1ccccc1	-3.0%	-4.4%	-14.4%	?	25.9µM*
